Assay results: PubChem BioAssay (NCI)
Compounds without any hit were thinned out: in the full panel of roughly 83,000, 20% have a hit.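 Step 1: grow cells in 96-well plates. Step 2: add test compound at a single concentration. Step 3: incubate 48 h. Step 4: record percent growth.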 The source made the active and inactive calls. Rule for the calls: active = growth percent below 10; inactive = the rest.

Assays:
Experiment in all cases: NCI-60 one-dose screen, 48 h (100 = growth as untreated, 0 = no growth, -100 = all killed)
Conditions in all cases: 10 µM
NCI-H23 lung = system: NCI-H23 lung
NCI-H226 lung = system: NCI-H226 lung
NCI-H322M lung = system: NCI-H322M lung
HOP-62 NSCLC = system: HOP-62 NSCLC
NCI-H460 lung = system: NCI-H460 lung
NCI-H522 lung = system: NCI-H522 lung
A549/ATCC NSCLC = system: A549/ATCC NSCLC
786-0 renal = system: 786-0 renal
COLO 205 colon = system: COLO 205 colon
DU-145 prostate = system: DU-145 prostate
K-562 leukemia = system: K-562 leukemia
MALME-3M melanoma = system: MALME-3M melanoma
MDA-MB-231 breast = system: MDA-MB-231 breast
RXF 393 renal = system: RXF 393 renal
SF-268 CNS = system: SF-268 CNS
SF-295 CNS = system: SF-295 CNS
SF-539 CNS = system: SF-539 CNS
UACC-257 melanoma = system: UACC-257 melanoma
M14 melanoma = system: M14 melanoma
HCT-15 colon = system: HCT-15 colon

Measured: growth

O=C(CCCCCCC(=O)Nc1cccnc1)NO
active: NCI-H522 lung -12.8% | K-562 leukemia 5.89% | MALME-3M melanoma -23.1%
inactive: NCI-H23 lung 57.9% | NCI-H226 lung 86.5% | NCI-H322M lung 27.7% | HOP-62 NSCLC 39.5% | NCI-H460 lung 39.9% | A549/ATCC NSCLC 66.2% | 786-0 renal 70.4% | COLO 205 colon 113% | DU-145 prostate 40.1% | MDA-MB-231 breast 66.4% | RXF 393 renal 17.6% | SF-268 CNS 41.5% | SF-295 CNS 73.6% | SF-539 CNS 50% | UACC-257 melanoma 78.4% | M14 melanoma 29.6% | HCT-15 colon 93.1%

N=C(N)c1ccc(-c2ccc(-c3cccs3)o2)cc1
active: NCI-H460 lung 0.151% | COLO 205 colon -97.4% | K-562 leukemia -13.1% | MALME-3M melanoma -72.4% | MDA-MB-231 breast 0.444% | SF-295 CNS -52.3% | UACC-257 melanoma -47.3% | M14 melanoma -27.4% | HCT-15 colon -10.2%
inactive: NCI-H23 lung 85.1% | NCI-H226 lung 67.5% | NCI-H322M lung 12.8% | HOP-62 NSCLC 64.7% | NCI-H522 lung 61.9% | A549/ATCC NSCLC 45.4% | 786-0 renal 62.3% | DU-145 prostate 57.9% | RXF 393 renal 39% | SF-268 CNS 61.6% | SF-539 CNS 77.9%

CCCC#CCN(CC)CC
inactive: NCI-H23 lung 111% | NCI-H226 lung 107% | NCI-H322M lung 108% | HOP-62 NSCLC 117% | NCI-H460 lung 107% | NCI-H522 lung 97.6% | A549/ATCC NSCLC 93.8% | 786-0 renal 100% | COLO 205 colon 110% | DU-145 prostate 123% | K-562 leukemia 103% | MALME-3M melanoma 111% | MDA-MB-231 breast 109% | RXF 393 renal 112% | SF-268 CNS 111% | SF-295 CNS 80.2% | SF-539 CNS 99.6% | UACC-257 melanoma 93.6% | M14 melanoma 108% | HCT-15 colon 99.6%

CC(C)N(CCNc1nc(C(Cl)(Cl)Cl)nc2cc(Cl)ccc12)C(C)C
inactive: NCI-H322M lung 33.5%
active: NCI-H23 lung -0.581% | NCI-H226 lung 0.531% | HOP-62 NSCLC -41.4% | NCI-H460 lung -45.6% | NCI-H522 lung -68.4% | A549/ATCC NSCLC -41.6% | 786-0 renal -76.4% | COLO 205 colon -89.8% | DU-145 prostate -15% | K-562 leukemia -53.9% | MALME-3M melanoma -28% | MDA-MB-231 breast -66.4% | RXF 393 renal -19% | SF-268 CNS 0.341% | SF-295 CNS -64.9% | SF-539 CNS -33.7% | UACC-257 melanoma -64.7% | M14 melanoma -68.7% | HCT-15 colon -38.4%

CN(CCc1ccccn1)c1ccccc1
inactive: NCI-H23 lung 110% | NCI-H226 lung 113% | NCI-H322M lung 113% | HOP-62 NSCLC 104% | NCI-H460 lung 118% | NCI-H522 lung 109% | A549/ATCC NSCLC 99.7% | 786-0 renal 98.5% | COLO 205 colon 104% | DU-145 prostate 121% | K-562 leukemia 95.2% | MALME-3M melanoma 168% | MDA-MB-231 breast 105% | RXF 393 renal 120% | SF-268 CNS 124% | SF-295 CNS 116% | SF-539 CNS 94.1% | UACC-257 melanoma 99.7% | M14 melanoma 100% | HCT-15 colon 89.8%

O=C1ON=[N+](c2ccc(Cc3ccc([N+]4=NOC(=O)C4CN4CCOCC4)cc3)cc2)C1CN1CCOCC1 (stereo not given)
inactive: NCI-H23 lung 62.1% | NCI-H226 lung 85.5% | NCI-H322M lung 82.5% | HOP-62 NSCLC 77% | NCI-H460 lung 82.9% | NCI-H522 lung 37% | A549/ATCC NSCLC 69.1% | 786-0 renal 74% | COLO 205 colon 99.9% | DU-145 prostate 101% | K-562 leukemia 26.4% | MALME-3M melanoma 65.6% | MDA-MB-231 breast 60.5% | RXF 393 renal 72.2% | SF-268 CNS 78.3% | SF-295 CNS 44.1% | SF-539 CNS 77.5% | UACC-257 melanoma 75.1% | M14 melanoma 69.5% | HCT-15 colon 78.6%

CCOCCOCCOCCOCCOCCOCCOCCOCCOCCO (tested in a mixture with another compound)
active: NCI-H23 lung 7.79% | NCI-H522 lung -66.5% | COLO 205 colon -89.7% | K-562 leukemia 4.03% | MALME-3M melanoma 0.836% | SF-295 CNS -29.2% | SF-539 CNS -10.1% | UACC-257 melanoma -7.19%
inactive: NCI-H226 lung 28.2% | NCI-H322M lung 51.4% | HOP-62 NSCLC 24.4% | NCI-H460 lung 12.9% | A549/ATCC NSCLC 14% | 786-0 renal 39.3% | DU-145 prostate 28.1% | MDA-MB-231 breast 10.5% | RXF 393 renal 37.3% | SF-268 CNS 21.8% | M14 melanoma 10.8% | HCT-15 colon 22.1%

C/C(=N\Nc1nc2ccccc2s1)c1ccncn1
inactive: NCI-H23 lung 42.3% | NCI-H226 lung 41.9% | NCI-H322M lung 46.2% | HOP-62 NSCLC 41.3% | NCI-H460 lung 23.2% | A549/ATCC NSCLC 50.6% | 786-0 renal 38.3% | DU-145 prostate 28.3% | MALME-3M melanoma 43.2% | MDA-MB-231 breast 31.3% | SF-268 CNS 45.5% | SF-295 CNS 39.3% | SF-539 CNS 40.8% | UACC-257 melanoma 55.6% | M14 melanoma 34.9% | HCT-15 colon 18.6%
active: NCI-H522 lung 4.38% | COLO 205 colon 7.12% | K-562 leukemia 0.401% | RXF 393 renal 9.64%
